Screens: PubChem, several laboratories
KKLEB cytotox: cytotoxicity in KKLEB CF airway cells, primary screen, cytotoxicity control for CF NF-kB inhibitor project, cell-based, uHTS, fluorescence assay plates; KKLEB CF airway cells viability, ATPlite luminescence, overnight; stronger effect = lower value; cells stimulated with P. aeruginosa culture filtrate; activity change (cytotoxicity), % at 5 µM; hit rate 0.36% among 360,000; AID 602141, 2011;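 active means corrected activity change at or below -50% at 5 µM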
Peg3 promoter: Peg3 promoter-driven luciferase inhibitors, primary screen, cell-based, HeLa, luciferase luminescence; inhibition, % at 20 µM; hit rate 1.7% among 360,000; HeLa PEG-Prom luciferase reporter, overnight;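 active means inhibition of at least 50% at 20 µM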
B2AR ag: beta2AR agonists driving receptor internalization, primary screen, cell-based, FAP fluorogen, flow cytometry. Beta-2 adrenergic receptor (Homo sapiens), P07550. Am2.2-beta2AR cells. response, % (no concentration beside the values). hit rate 0.43% among 340,000. AID 504454, 2011;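 active means response above a set limit, near 3 SD of response in nonfluorescent compounds, cut at about 42% in these data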
Target sequence (P07550 whole entry, looked up): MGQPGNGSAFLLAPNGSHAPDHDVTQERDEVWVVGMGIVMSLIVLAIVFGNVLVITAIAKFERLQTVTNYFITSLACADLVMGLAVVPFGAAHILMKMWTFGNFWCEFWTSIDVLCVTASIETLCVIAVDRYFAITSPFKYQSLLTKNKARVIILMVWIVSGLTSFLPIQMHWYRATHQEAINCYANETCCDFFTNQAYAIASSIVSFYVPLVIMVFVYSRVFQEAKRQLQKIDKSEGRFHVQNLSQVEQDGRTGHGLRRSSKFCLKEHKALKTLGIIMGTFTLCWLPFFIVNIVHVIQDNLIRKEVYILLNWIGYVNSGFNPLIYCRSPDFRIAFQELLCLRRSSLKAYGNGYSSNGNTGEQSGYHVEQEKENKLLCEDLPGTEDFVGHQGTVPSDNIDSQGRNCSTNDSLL
CF NFkB inh: inhibitors of PAF-induced NF-kB signaling, primary screen, cell-based, GFP fluorescence, uHTS | AID 588850, 2011 | inhibition, % at 5 µM | hit rate 0.86% among 360,000 | KKLEB NF-kB-GFP reporter, GFP fluorescence overnight;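 active means at least 50% inhibition at 5 µM, scaled per plate between neutral and stimulator controls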;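 further: PAF is a Pseudomonas aeruginosa culture filtrate used as stimulus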
TRPM1 prom inh: inhibitors of MITF-dependent TRPM1 promoter reporter, primary screen, cell-based, SK-MEL-5, single point, luciferase; SK-MEL-5 TRPM1 promoter luciferase, 24 h; AID 488899, 2010; hit rate 0.83% among 330,000; inhibition, % at 12.5 µM;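 active means mean inhibition across replicates of 60% or more, whatever share of single replicates reaches that level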
HIF-2a block: HIF-2a reporter inhibitors, primary screen, luminescence, 786-0 RCC cells; hit rate 0.72% among 360,000; AID 624352, 2012; 786-0 RCC cells HIF-2a reporter, luciferase luminescence, overnight; inhibition, % at 18.8 µM;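 active means inhibition of the luminescence signal of 40% or more relative to plate controls, in a single-dose primary screen at 18.75 µM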
A number is an active result; i = inactive; nt = not tested or not shown. Sampled rows, rich in hits. Any-hit rate of the full collection: about 2.8%.

SMILES	KKLEB cytotox	Peg3 promoter	B2AR ag	CF NFkB inh	TRPM1 prom inh	HIF-2a block
NC(=O)c1oc2ccccc2c1NC(=O)c1ccc([N+](=O)[O-])o1	i	109	i	62	83	i
COc1ccc(C(C[N+](=O)[O-])C2(c3ccc(OC)c(OC)c3)C(=O)c3ccccc3C2=O)cc1 (stereo unspecified)	i	102	51	i	i	87
O=C(O)CN(c1cccc(C(F)(F)F)c1)S(=O)(=O)c1ccccc1	i	i	i	i	i	i
CCN1C(=O)/C(=C/N(C(C)=O)c2ccccc2)N(c2ccccc2)C1=S	i	i	i	i	i	86
Cc1cc(Br)ccc1SCC(=O)OCC(O)=C(C#N)c1nc2ccccc2[nH]1	i	66	i	i	i	i
C=CCn1c(SCC(=O)c2[nH]c(C)c(C(=O)OC)c2C)nc2scc(-c3ccc(OC)c(OC)c3)c2c1=O	i	i	i	i	105	i
CNC(=O)C[C@H]1C(=O)N(C2CCCCC2)C[C@@H]1CSC	i	i	nt	i	nt	i
COC(=O)[C@]12CCCCC=C1N(CCc1ccc(OC)c(OC)c1)C(=O)[C@H](CC(=O)NCc1cccs1)C2	nt	nt	nt	nt	nt	i
CN1CCN(C2=Cc3ccccc3Sc3cc(F)c(F)cc32)CC1	i	i	i	i	i	i
CCOc1ccc(-n2c(-c3ccc(OC)cc3)c[n+]3c2CCCCC3)cc1	i	i	i	i	77.3	i
CC(C)CN(C(=O)COC(=O)c1ccc(Br)cc1)c1c(N)n(Cc2ccccc2)c(=O)[nH]c1=O	i	63	i	i	i	i
COc1ccccc1N1C(=O)N(C(C)=O)C2C1Nc1ccccc1N2C (stereo unspecified)	i	i	i	i	69	i
CCOC(=O)N1CCN(S(=O)(=O)c2ccc(OCC(=O)OC)c(C)c2)CC1	i	i	i	i	i	i
CCN(CC)CCNC(=O)c1ccc(N2CCCCC2)c(NS(=O)(=O)c2ccc(C)cc2)c1	i	i	i	i	i	i
O=C(/C=C/c1ccccc1)c1ccc2c3c(cccc13)CC2	i	60	i	i	i	i
CCOC(=O)N1CCN(C(=O)C(NS(=O)(=O)c2cccc3nsnc23)c2ccccc2)CC1 (stereo unspecified)	i	i	i	i	i	i
COc1ccc(CNC(=O)C(c2ccc(C)cc2)N(Cc2cccs2)C(=O)c2ccc3c(c2)OCCO3)cc1 (stereo unspecified)	-93.5	63.4	i	100.2	i	i
O=C(CSc1ccc(Cl)cc1)Nc1cccc(-c2nc3ccccc3[nH]2)c1	i	51	i	i	i	i
Cn1c(=O)c2cc(NC(=O)Nc3cccnc3)ccc2n1-c1ccc(C(C)(C)C)cc1	i	i	nt	i	nt	i
COc1ccc(CNCC(O)(c2ccc(F)cc2)c2ccc(F)cc2)cc1OC	i	i	i	i	nt	i
CCOc1ccc(Nc2cc(C)c3ccccc3n2)cc1	i	i	i	i	i	i
Cc1ccc(Cn2ccsc2=NC(=O)COC(=O)c2ccc(NC(=O)CC#N)cc2)cc1	i	i	i	i	i	i
CN(C)CCNC(=O)c1ccc(Sc2ccc(Br)cc2)c([N+](=O)[O-])c1	i	94	i	i	i	i
CS(=O)(=O)N1CCN(c2ccc(NC(=O)c3ccc(-c4ccc(Cl)cc4)o3)cc2)CC1	i	i	i	i	i	i
CCc1ccc(C(C)NC(=O)/C=C/c2ccc(Br)cc2)cc1 (stereo unspecified)	i	i	i	i	i	i
SMILES	KKLEB cytotox	Peg3 promoter	B2AR ag	CF NFkB inh	TRPM1 prom inh	HIF-2a block
COc1cccc(C(=O)N2CCC[C@H]2C(=O)N2CCC[C@H]2C(=O)N[C@H](C)c2ccccc2)c1	nt	nt	nt	nt	nt	i
COc1cccc(-c2cnc(C(O)c3ccc(C(C)(C)C)cc3)[nH]2)c1 (stereo unspecified)	i	i	nt	i	nt	i
O=C(NCc1ccncc1)[C@@H]1CCCN1C(=O)[C@@H]1CCCN1C(=O)c1ccccc1Cl	nt	nt	nt	nt	nt	i
COC(=O)c1cc(=O)n(CCc2ccccc2F)c(=Nc2ccc(F)c(Cl)c2)s1	i	91	i	i	nt	91
COc1cc2oc3ccc(C#Cc4ccccn4)cc3c(=O)c2cc1OC	i	i	71	i	i	i
O=c1cc(NCCO)c2ccccc2o1	i	i	i	i	i	i
COc1ccccc1NC(=O)c1oc2ccccc2c1NC(=O)c1cc(OC)c(OC)c(OC)c1	-58	i	i	56	i	i
COc1cc2nc(N(CCCN(C)C)C(=O)c3ccc(C(=O)c4ccccc4)cc3)sc2cc1OC	i	i	i	i	i	i
